# This is a sample that favours compounds with a hit; in the whole collection about 19% have one here.
# IL-1B inflam inh = inflammasome signaling inhibition, IL-1 beta readout; activity change, % at 57.5 µM; THP-1 LPS/ATP IL-1B secretion, AlphaLISA, 16 h; hits give low values; hit rate 4.7% among 360,000; in the data active means activity change below about -50%; inconclusive means mostly about -30% to -49%
#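 THP-1 cells pretreated 1 hr with compounds (up to 57.5 uM final), then stimulated with LPS (250 ng/mL final) plus ATP (1.25 mM final); secreted IL-1B measured by AlphaLISA after 16 hr, decreased signal indicating inhibition.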
# HT1080NT lethal = kills 2HG-producing HT-1080-NT fibrosarcoma cells. HT-1080-NT fibrosarcoma viability, CellTiter-Glo ATP luminescence, 48 h. Potency, µM (doses to about 46.1 µM), actives largely listed as cytotoxic. hit rate 1.6% among 360,000. AID 686970;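 further: NT is the 2HG producing partner of a matched IDH1 knockdown line; nearly all actives have a fitted effect of over 55% in size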
#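 Compounds were tested in concentration-response format on HT-1080-NT cells for 48 hours at 37 degrees C. Cell viability came from CellTiter-Glo luminescence; curves were classified by r2, response magnitude and activity.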
# TDP1 cell CPT = DT40-hTDP1 cell growth loss with CPT; chicken DT40 Tdp1-/-;hTDP1 cells + 20 nM CPT, ATP luminescence, 48 h; Potency, µM (titrated, usually from 46.2 µM), hits mostly inhibitors; hit rate 12% among 420,000; AID 686979; further: nearly all actives have a fitted effect of over 55% in size
#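 Cell growth measured by CellTiter-Glo luminescence after a minimum 48 h, 37 C compound exposure with 20 nM CPT in Tdp1-knockout DT40 cells stably expressing hTDP1, seeded 400/well; qHTS titration format.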
# DT40 TDP1 no CPT = qHTS for Inhibitors of human tyrosyl-DNA phosphodiesterase 1 (TDP1): qHTS in cells in absence of CPT; DT40 Tdp1-/- hTDP1 cells, no CPT, ATP luminescence, 48 h; Potency, µM (titrated, usually from 46.2 µM), most hits filed as inhibitors; hit rate 15% among 420,000; further: nearly all actives have a fitted effect of over 55% in size
#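 Chicken DT40 Tdp1-/- cells stably complemented with human TDP1 were seeded at 400 cells/well with DMSO in place of 20 nM camptothecin. After compound pinning, cells grew at least 48 hr at 37 °C; viability read by CellTiter-Glo luminescence.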
# HT1080 IDH1KD tx = kills HT-1080 cells with IDH1 knockdown; Potency, µM (titrated, usually from 46.1 µM), actives largely listed as cytotoxic; hit rate 2% among 360,000; HT-1080 IDH1 knockdown viability, ATP luminescence, 48 h
#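 HT-1080-IDH1KD cells (IDH1 knocked down), 750/well in RPMI with 5% FBS, treated with compound 48 h at 37 degrees C. Viability by CellTiter-Glo luminescence, normalised to DMSO and no-cell wells; concentration-response curves classed.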
# A number is an active result; 0 = inactive; ? = inconclusive; - = not tested or not shown; ! = repeats disagree; [ ] = another dose, or the depositor's remark. Unless noted, the call rests on the fitted dose curve; in most records, active means well fitted curve in the direction sought with a large enough effect; inconclusive means small, poorly fitted or top-dose-only effect, or another doubt; inactive means no such curve, though single readings can be large; an effect the other way counts as inactive or inconclusive.
SMILES,IL-1B inflam inh,HT1080NT lethal,TDP1 cell CPT,DT40 TDP1 no CPT,HT1080 IDH1KD tx
COc1ccc(N2CCN(C(=O)COc3ccc(S(=O)(=O)N4CCOCC4)cc3C)CC2)cc1,0,0,?,23µM,0
CCC1CCc2nc3sc(C(=O)Nc4ccc(F)cc4F)c(N)c3cc2C1 (configuration not stated),-,-,8.2µM,?,-
COc1cc(CCN2C(=O)c3cccc4cccc(c34)C2=O)c(S(=O)(=O)NCCO)cc1OC,-,0,?,?,0
CCCCCCCOC(=O)C1=C(C)Nc2ncnn2C1c1cccs1 (configuration not stated),0,0,?,13µM,0
CC(C)Oc1ccc(S(=O)(=O)N2CCOCC2)cc1NC(=O)CN1C(=O)c2ccccc2C1=O,0,0,0,0,0
Cc1ccc(S(=O)(=O)CC(=O)Nc2nccs2)cc1,0,0,0,0,0
O=C(Nc1ccc(Cc2ccncc2)cc1)C1CCC(N2C(=O)C3C4C=CC(C5CC45)C3C2=O)CC1 (configuration not stated),0,?,18µM,15µM,?
CC(O)(c1cccnc1)c1nc(/C=C/c2ccccc2)cs1 (configuration not stated),0,0,?,21µM,0
S=C(Nc1ccccc1)Nc1nccs1,0,0,5.2µM,3.7µM,0
O=C(CCSc1nc(-c2ccco2)cc(C(F)(F)F)n1)N1CCCc2ccccc21,0,0,?,16.4µM,0
OC(c1ccccc1)(C1CCCCC1)C(CN1CCOCC1)c1ccccc1 (configuration not stated),0,?,18.4µM,23.1µM,?
CC(C)CC1Nc2ccc(C(=O)NCCCOC(C)C)cc2NC1=O (configuration not stated),-,-,0,0,-
N#CC1=C(N)Oc2cc(N)ccc2C1c1ccsc1 (configuration not stated),0,0,0,0,0
C=CC1=C(C)C2=Cc3c(C=C)c(C)c4[n]3[Sn+2][n]3c(c(C)c(CCC(=O)O)c3=CC3=NC(=C4)C(C)=C3CCC(=O)O)=CC1=N2,-,-,0,0,-
O=C(C(Cl)Cl)N1c2ccccc2OCC1c1ccccc1 (configuration not stated),0,0,18µM,15µM,0
CC(C)CSc1nnc(CNC(=O)c2ccccn2)n1C,-,-,0,0,-
COc1ccc(-c2noc(-c3ccc(NC4CCCCC4)c([N+](=O)[O-])c3)n2)cc1OC,-,-,21µM,?,-
CS(=O)(=O)N1CCN(c2ccc(NC(=S)NC(=O)c3ccc4c(c3)OCO4)cc2)CC1,0,0,0,?,0
O=C(Nc1cc(-c2nc3ccccc3o2)ccc1Cl)c1cccc2c(Cl)cccc12,-,-,?,0,-
Cc1cc(C(=O)COC(=O)c2ccccc2O)c(C)n1CC1CCCO1 (configuration not stated),0,0[9.24 µM],?,0,?
COc1ccc(NC(=O)c2c(NC(=O)CNCc3ccco3)sc3c2CCC3)c(OC)c1,0,0,?,20.6µM,0
Cc1nc2c3ccccc3nc(NNC(=O)CCC(=O)N3CCCC(C)C3)n2n1 (configuration not stated),0,0,0,0,0
C=CCn1c(-c2cccs2)nc2ccccc21,0,0,0,20.6µM,0
CCc1ccc(OCC2Cn3c(nc4c3c(=O)[nH]c(=O)n4C)O2)cc1 (configuration not stated),0,0,?,25.9µM,0
CN(C)S(=O)(=O)c1ccc(C(=O)Nc2nc3ccccc3[nH]2)cc1,0,0,0,0,0
SMILES,IL-1B inflam inh,HT1080NT lethal,TDP1 cell CPT,DT40 TDP1 no CPT,HT1080 IDH1KD tx
O=C1/C(=C\c2ccco2)CCC/C1=C\c1ccco1,-64.4,0,16.4µM,?,0
CCCN1CNc2c(c(=O)[nH]c(=S)n2-c2ccc(Cl)cc2)C1,0,0,0,0,0
CCOc1ccc(N(Cc2ccccc2)C(=O)c2nc(SC)ncc2Cl)cc1,-,-,13µM,6.5µM,-
Clc1ccc(CN2CCCCCCC2)cc1,0,0,0,0,0
COc1cc(C(=O)N/N=C/c2sc(=O)n(-c3ccccc3)c2Cl)cc(OC)c1OC,-71,0,?,?,0
COc1ccc(N(CC(=O)N2CCN(c3cccc(C)c3)C(C)C2)S(=O)(=O)c2c(C)n[nH]c2C)cc1 (configuration not stated),-61,0,?,?,0
CCCCC(=O)Nc1ncc(Br)s1,0,0,0,0,?
COc1cc(OC)c(S(=O)(=O)Nc2ccc(C)cn2)cc1NC(C)=O,0,0,0,0,0
O=C(c1ccccn1)N1N=C2/C(=C/c3ccccc3)CCCC2C1c1ccccc1 (configuration not stated),0,0,?,?,0
CCn1c(N)c(C(=O)COC(=O)CCc2nc3ccccc3c(=O)[nH]2)c(=O)[nH]c1=O,0,0,0,0,0
CCCC(=O)NC(=S)Nc1ccc(S(=O)(=O)N2CCc3ccccc32)cc1,0,0,?,21µM,0
CCOC(=O)C1CCCN(C(=O)CCn2nnnc2CN2CCOCC2)C1 (configuration not stated),0,0,0,0,0
COc1ccc(OC)c(C(=O)c2ccc(C(=O)N3CCCCC3)cc2)c1,0,0,0,?,0
O=C(Nc1ccc(Cl)cc1)C1Cc2c(-c3ccccc3Oc3ccccc3)ccnc2O1 (configuration not stated),-53,?,23µM,?,?
O=C(CCNS(=O)(=O)c1ccccc1)OCc1nc2ccsc2c(=O)[nH]1,0,0,0,0,0
Oc1ccc(Br)cc1CNc1cccc2cccnc12,0,?,?,26µM,?
COc1ccc(C(=O)NCC(=O)Nc2cccc(S(=O)(=O)NCc3ccco3)c2)cc1OC,0,0,0,0,0
Cc1cc(C(=O)COC(=O)c2ccccc2NCCO)c(C)n1CC1CCCO1 (configuration not stated),0,0,?,15µM,0
Cc1ccc2cc3cc(C(=O)N4CCCCC4C)oc3nc2c1 (configuration not stated),-77,0,?,?,0
Cc1noc(C)c1COc1ccccc1C(=O)N(C)CC(=O)Nc1ccc(F)cc1,0,0,0,0,0
Cc1noc(C)c1-c1ccc(C(=O)Nc2ccc(C(C)C)cc2)c2occc12,0,?,12µM,10µM,?
O=C(CCC(C(=O)c1ccccc1)c1ccccc1)c1ccccc1 (configuration not stated),0,0,?,?,0
CCn1cc(C(=O)OCC(=O)Nc2cc(Cl)ccc2OC)c(=O)c2ccc(C)nc21,-,-,0,0,-
CCN(CC)CCn1c(NCc2nc3ccccc3n2Cc2ccccc2)nc2ccccc21,-58.6,?,?,?,11.2µM
Cc1ccc(NS(=O)(=O)c2ccc(NC(=O)c3ccccc3C(=O)O)cc2)cc1C,0,0,0,0,0
CC(OC(=O)c1ccco1)C(=O)Nc1ccc(C(F)(F)F)cc1 (configuration not stated),0,0,10µM,26µM,0
CC(=O)c1cnc2nc(SCc3cccc(C)c3)nn2c1C,0,0,?,15µM,0
Cc1ccc(NC(=O)CN2C(=O)NC(Cc3c[nH]c4ccccc34)C2=O)cc1S(=O)(=O)N1CCCCC1 (configuration not stated),?,0,20.6µM,20.6µM,0

# Compound activity from PubChem BioAssay.
